Among the data in PubChem BioAssay are composite z-score values, retold here.

In this assay the test system is XIP peptide (Xip251-270). Put plainly: compounds binding XIP fragment 251-270 – biochemical, small-molecule microarray, fluorescence 635/667 nm, 0.5 µg/mL protein, primary screen (AID 1183). The settings on record: fluorescence 635 nm, higher = more signal.
For the compound `COC(=O)CC=C[C@@H](C)[C@@H](C=NO[C@H](C)c1cn([C@H](CO)Cc2ccccc2)nn1)NS(=O)(=O)c1ccc(C)cc1`, the composite z-score came out at 0.126.
Under `CC(C)CCN1CCc2nc(COc3ccccc3)c3c(c2C1)CO[C@@H](C)C3` stands 0.143; under `COC(=O)CC=C[C@@H](C)[C@@H](C=NOC[C@H]1O[C@H](c2ccccc2)C=C[C@@H]1Oc1ccc(OC)cc1)OC`, -0.294.
Consider `C#CCCCON=C1[C@H]2CCn3c(=O)n(-c4ccccc4)c(=O)n3[C@H]2[C@H](O)[C@@H]2O[C@H]12`, for which the composite z-score worked out at 0.193.
Next, `C#CCCCON=C1C[C@@H](O)[C@@H](O)[C@@H]2[C@@H]3C(=O)N(C(C)(C)C)C(=O)[C@@H]3CC[C@H]12`: -0.385.
As for `O=C(NN=C1C[C@@H](O)[C@@H](O)[C@@H]2[C@@H]3C(=O)N(C[C@@H]4CCCO4)C(=O)[C@@H]3CC[C@H]12)OCc1ccccc1`, the composite z-score is -0.314.
With `COC(=O)CC=C[C@@H](C)[C@@H](C=NOC[C@@H](O)[C@H]1O[C@@H]2OC(C)(C)O[C@@H]2[C@H]1O)NS(=O)(=O)c1ccc(C)cc1`, the composite z-score is -0.0003.
With `O=c1n(-c2ccccc2)c(=O)n2n1CC[C@@H]1C(=NOCc3ccccc3)[C@H]3O[C@H]3[C@@H](O)[C@@H]12`, the composite z-score is -0.0725.
Next, `CC(CCN1CCCCc2nc(C)c(C)cc21)=NOC[C@@H](O)COCc1ccco1`: 0.863; `CCOC(=O)[C@H](Cc1ccccc1)NC(=O)CCC1CC(OC(=O)NCCc2ccc(F)cc2)CC2(CCCC(COC(=O)NCCOC)O2)O1` (stereo partly specified): 0.0681; `Cn1c(=O)n2n(c1=O)[C@H]1[C@H](O)[C@@H]3O[C@@H]3C(=NOCc3ccccc3)[C@H]1CC2`: 0.382.
